Potency data for 25 compounds are collected here from PubChem BioAssay (Tox21).

Test [1] has as its target Luciferin 4-monooxygenase (Photinus pyralis) (UniProt P08659). In words: qHTS assay to identify small molecule inhibitors of firefly luciferase (AID 1224835). Further: nearly all actives have a fitted effect of over 25% in size. Further: potency means the concentration at half of the fitted maximal effect. In outline:
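Inhibition of purified Photinus luciferase is measured by luminescence. Substrate levels (D-luciferin, ATP) sit at their KM values. Each compound is tested in a concentration series.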

The nature of test [2]: qHTS assay to identify small molecule agonists of the constitutive androstane receptor (CAR) signaling pathway - cell viability counter screen (AID 1224836). Further: nearly all actives have a fitted effect of over 45% in size. Further: potency means the concentration at half of the fitted maximal effect. An outline of the steps:
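HepG2-CYP2B6-hCAR, 2500 cells/well, 4 h pre-incubation; cpd 15 conc + PK11195 0.75 uM final; 23 h, 37 C/5% CO2; CellTiter-Fluor, fluorescence.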

The nature of test [3]: qHTS assay to identify small molecule antagonists of the constitutive androstane receptor (CAR) signaling pathway - cell viability counter screen (AID 1224837). Further: nearly all actives have a fitted effect of over 45% in size. Further: potency means the concentration at half of the fitted maximal effect. In outline: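 Cytotoxicity counter-screen: CellTiter-Fluor fluorescence after 23 h compound exposure (15-point qHTS) in double-stable HepG2-CYP2B6-hCAR cells, with 50 nM CITCO added.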
The target in test [4] is Nuclear receptor subfamily 1 group I member 3 (Homo sapiens) (UniProt Q14994). In words: qHTS assay to identify small molecule antagonists of the constitutive androstane receptor (CAR) signaling pathway (AID 1224838).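 Further: HepG2 cells stably expressing hCAR with CYP2B6 luciferase reporter stimulated by CITCO; nearly all actives have a fitted effect of over 40% in size.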 An outline of the steps:
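Antagonism measured as luciferase signal (ONE-Glo, 30 min, room temperature) in CAR-stimulated cells: HepG2-CYP2B6-hCAR double-stable line exposed 24 hr at 37 C to compound in a 15-point series plus 50 nM CITCO.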

The target is the same in test [5]. Nature of the test: qHTS assay to identify small molecule agonists of the constitutive androstane receptor (CAR) signaling pathway (AID 1224839). Further: nearly all actives have a fitted effect of over 15% in size. Further: potency means the concentration at half of the fitted maximal effect. An outline of the steps:
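HepG2-CYP2B6-hCAR cells, 2500/well, 4 h pre-incubation; compounds 15 conc.; PK11195 0.75 uM final; 24 h, 37 C/5% CO2; ONE-Glo luciferase read.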

Test [6] can be described thus: qHTS assay to identify small molecule antagonists of the estrogen related receptor signaling pathway with the pleiotropic PPARgamma coactivator (PGC) from Tox21 10K library - cell viability counter screen (AID 1224840; active means well fitted cell-killing curve with a large enough effect in the repeat runs, not every such curve was filed as active; further: nearly all actives have a fitted effect of over 40% in size). In outline:
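Counter-screen for cytotoxicity: after 17.5 h compound exposure at 37 C, CellTiter-Fluor reagent added to PGC/ERR cells for 30 min and fluorescence read. Cells were seeded at 2,000 per well 6 h before dosing.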

Test [7] is described as follows: qHTS assay to identify small molecule antagonists of the estrogen related receptor signaling pathway with the pleiotropic PPARgamma coactivator (PGC) from Tox21 10K library (AID 1224841; call rule not given here; further: actives are mostly falling curves and most rising ones were filed inactive; nearly all actives have a fitted effect of over 50% in size; further: potency means the concentration at half of the fitted maximal effect). An outline of the steps:
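Luminescence (One-Glo, 30 min at room temperature) after 18 h compound treatment at 37 C of PGC/ERR reporter cells plated at 2,000 cells/well and settled 6 h beforehand.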

The nature of test [8]: qHTS assay to identify small molecule agonists of the estrogen related receptor signaling pathway with the pleiotropic PPARgamma coactivator (PGC) from Tox21 10K library (AID 1224842). Further: nearly all actives have a fitted effect of over 15% in size. In outline:
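Luminescence from One-Glo (30 min, room temperature) measured after PGC/ERR cells had 18 h at 37 C with pinned compound (23 nL in DMSO). Cells had been seeded at 2,000 per well and pre-incubated 6 h.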

Test [9] addresses Thyrotropin receptor (Homo sapiens) (UniProt P16473). In words: qHTS assay to identify small molecule agonists of the thyroid stimulating hormone receptor (TSHR) signaling pathway (AID 1224843; calls by dose curve; further: nearly all actives have a fitted effect of over 45% in size). An outline of the steps:
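Agonist activity read as cAMP rise via d2/cryptate HTRF competition, 1 h room-temperature detection, in HEK293 cells expressing TSHR. Fifteen-point titrations, each run in triplicate, with a 30 min room-temperature incubation beforehand.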

The nature of test [10]: qHTS assay to identify small molecule agonists of the hypoxia (HIF-1) signaling pathway - cell viability counter screen (AID 1224844; calls by dose curve; further: nearly all actives have a fitted effect of over 50% in size). An outline of the steps:
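Cytotoxicity measured by CellTiter-Glo ATP luminescence in the wells also read for beta-lactamase signal. Cells were HRE-bla ME-180 (2,000/well, 0.5% dialyzed FBS), exposed to compounds for 17 h at 37C.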

Inconclusive results are not listed. A number with no mark means an inactive call. Calls of active or inactive are those of the source. Unless noted, the call rests on the fitted dose curve; in most records, active means well fitted curve in the direction sought with a large enough effect in the repeat runs; inconclusive means weak or mixed curves; inactive means no such curve, though single readings can be large; an effect the other way counts as inactive or inconclusive.

Sequence of Luciferin 4-monooxygenase (Photinus pyralis) (P08659 whole entry, looked up): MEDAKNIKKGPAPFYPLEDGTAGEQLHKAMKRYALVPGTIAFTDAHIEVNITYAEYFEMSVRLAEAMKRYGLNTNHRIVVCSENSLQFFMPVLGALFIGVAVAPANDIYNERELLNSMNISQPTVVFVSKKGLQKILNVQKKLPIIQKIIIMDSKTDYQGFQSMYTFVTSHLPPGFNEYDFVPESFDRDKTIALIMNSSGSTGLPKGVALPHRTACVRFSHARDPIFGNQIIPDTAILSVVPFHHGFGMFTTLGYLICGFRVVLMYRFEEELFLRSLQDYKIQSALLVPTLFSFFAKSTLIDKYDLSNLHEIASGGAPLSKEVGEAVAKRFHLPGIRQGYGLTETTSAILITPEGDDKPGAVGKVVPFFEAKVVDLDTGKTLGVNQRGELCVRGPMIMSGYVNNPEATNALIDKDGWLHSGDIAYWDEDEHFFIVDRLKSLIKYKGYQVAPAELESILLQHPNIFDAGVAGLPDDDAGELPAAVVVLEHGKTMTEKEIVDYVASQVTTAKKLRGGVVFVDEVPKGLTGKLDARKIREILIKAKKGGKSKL
Sequence of Nuclear receptor subfamily 1 group I member 3 (Homo sapiens) (Q14994 whole entry, looked up): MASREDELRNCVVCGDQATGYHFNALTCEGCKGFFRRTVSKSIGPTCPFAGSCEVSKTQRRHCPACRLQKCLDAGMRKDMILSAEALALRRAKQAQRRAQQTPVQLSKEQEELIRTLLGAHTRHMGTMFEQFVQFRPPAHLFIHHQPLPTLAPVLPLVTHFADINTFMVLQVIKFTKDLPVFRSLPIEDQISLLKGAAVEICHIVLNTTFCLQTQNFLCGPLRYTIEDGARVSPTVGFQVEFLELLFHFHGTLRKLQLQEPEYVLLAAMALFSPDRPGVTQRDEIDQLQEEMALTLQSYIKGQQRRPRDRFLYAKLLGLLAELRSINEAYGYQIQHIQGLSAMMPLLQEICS
Sequence of Thyrotropin receptor (Homo sapiens) (P16473 whole entry, looked up): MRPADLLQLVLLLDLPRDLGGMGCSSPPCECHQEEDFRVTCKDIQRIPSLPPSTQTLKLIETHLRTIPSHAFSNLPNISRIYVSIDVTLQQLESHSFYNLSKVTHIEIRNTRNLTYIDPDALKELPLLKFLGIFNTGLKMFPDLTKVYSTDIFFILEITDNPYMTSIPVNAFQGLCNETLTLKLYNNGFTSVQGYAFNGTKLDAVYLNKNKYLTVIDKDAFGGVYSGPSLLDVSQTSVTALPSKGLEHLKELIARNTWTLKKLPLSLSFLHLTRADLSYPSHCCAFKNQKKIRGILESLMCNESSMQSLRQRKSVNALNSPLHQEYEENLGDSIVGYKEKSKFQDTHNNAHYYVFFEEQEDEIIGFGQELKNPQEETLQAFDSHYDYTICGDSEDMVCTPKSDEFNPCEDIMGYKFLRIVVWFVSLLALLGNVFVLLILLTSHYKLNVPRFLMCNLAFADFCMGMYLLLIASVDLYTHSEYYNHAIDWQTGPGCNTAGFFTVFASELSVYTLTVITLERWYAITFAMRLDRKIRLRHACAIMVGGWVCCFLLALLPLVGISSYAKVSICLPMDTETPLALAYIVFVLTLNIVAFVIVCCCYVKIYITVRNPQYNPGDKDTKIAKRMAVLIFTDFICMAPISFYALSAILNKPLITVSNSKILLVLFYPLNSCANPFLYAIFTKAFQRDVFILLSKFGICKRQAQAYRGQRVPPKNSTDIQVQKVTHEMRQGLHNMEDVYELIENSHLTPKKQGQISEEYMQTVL

Take `CCCc1ccccc1`: the Potency entry in test [1], in test [2], in [3], in test [4], in test [5] and in test [6] was “inactive” in each case. Moreover, the Potency result in test [7], in test [8], in test [9] and in test [10] was “inactive” in each case.
As for `O=C1c2cccc(O)c2C(=O)c2c(O)cc(CO)cc21`, the Potency result in test [1], in test [2], in test [3], in [4], in [5] and in test [6] was “inactive” in each case. For the same compound, the Potency entry in test [7], in test [8], in test [9] and in test [10] was “inactive” in each case.
Turning to `CCOc1nc2cccc(C(=O)O)c2n1Cc1ccc(-c2ccccc2-c2nn[nH]n2)cc1`, the Potency result in test [1], in test [2], in test [3], in [4], in test [5] and in test [6] was “inactive” each time. For the same compound, the Potency entry in test [7], in test [9] and in [10] was “inactive” in each case.
Turning to `CC(=O)OC/C=C/c1ccccc1`, the Potency result in [1], in test [2], in test [3], in test [4], in test [5] and in test [6] was “inactive” each time. The Potency result in test [7], in test [8] and in [9] was “inactive” throughout.
Turning to `C=CCCCCCC`, the Potency entry in test [1], in test [2], in test [3], in test [4], in test [5] and in test [6] was “inactive” throughout. The Potency entry in test [7], in test [8], in test [9] and in [10] was “inactive” in each case.
Regarding `CCCCCCOC(=O)CCC`, the Potency entry in test [1], in [2], in test [3], in test [4], in [5] and in test [6] was “inactive” in each case. Also, the Potency result in test [9] is “inactive”.
Take `Cc1cccc(Oc2ccccc2)c1`: the Potency entry in test [1], in test [2], in [3], in [4], in [5] and in test [6] was “inactive” in each case. Besides, the Potency result in test [8] and in test [9] was “inactive” each time. Also, the Potency in test [7] is 53.1 µM (active).
As to `O=C(O)c1cccc(N(Cc2cccnc2)c2ccc(OC(F)F)c(OC(F)F)c2)c1`, the Potency result in [1], in test [2], in test [3], in [4], in test [5] and in test [6] was “inactive” throughout. In addition, the Potency result in test [7], in test [8] and in test [10] was “inactive” each time.
With `C=C(C)C(=O)OCCOc1ccccc1`, in test [1], the Potency was 35.6 µM (active). The Potency entry in test [2], in [3], in test [4], in test [5], in test [6] and in [7] was “inactive” throughout. The Potency result in test [8] and in test [10] was “inactive” in each case.
Take `Oc1ccc(O)c2c(O)cccc12`: the Potency result in [1], in test [2], in [3], in test [4], in [5] and in [6] was “inactive” in each case. For the same compound, the Potency result in [7], in [8], in [9] and in test [10] was “inactive” in each case.
On to `N=C(N=C(N)N)N1CCOCC1`, for which the Potency entry in [1], in [2], in test [3], in test [4], in test [5] and in test [6] was “inactive” in each case. For the same compound, the Potency entry in test [7], in [8] and in test [9] was “inactive” in each case.
With `ClC(Cl)(Cl)c1ccc(C(Cl)(Cl)Cl)cc1`, the Potency result in test [1], in [2], in test [3], in [4], in test [5] and in test [6] was “inactive” throughout. In addition, the Potency result in [9] is “inactive”.
For `COc1ccc2[nH]c(S(=O)Cc3ncc(C)c(OC)c3C)nc2n1` (stereo unspecified), the Potency entry in test [1], in [2], in [3], in [4], in test [6] and in test [8] was “inactive” each time. For the same compound, the Potency result in [10] was “inactive”. Also, the Potency in [5] is 26.6 µM (active).
Take `CCCCCCCCC(CO)CCCCCC` (stereo unspecified): the Potency result in test [1], in test [2], in test [3], in test [4], in test [5] and in test [6] was “inactive” throughout. In addition, the Potency result in [7], in test [8], in test [9] and in [10] was “inactive” throughout.
With `Oc1ccc2c(c1)OCO2`, the Potency entry in [1], in test [2], in test [3], in [4], in test [5] and in test [6] was “inactive” in each case. In addition, the Potency entry in [9] was “inactive”.
For `OCC1CC2CC1C1CCC(CO)C21` (stereo unspecified), the Potency entry in test [1], in test [2], in [3], in [4], in test [5] and in test [6] was “inactive” throughout. For the same compound, the Potency entry in test [7], in [8] and in test [9] was “inactive” in each case.
For `c1ccc(CNCc2ccccc2)cc1`, the Potency entry in test [1], in test [2], in [3], in test [4], in test [5] and in test [6] was “inactive” in each case. The Potency entry in [9] was “inactive”.
On to `C=CC[N+]1([C@H]2C[C@H]3[C@@H]4CC[C@H]5C[C@H](OC(C)=O)[C@@H](N6CCCCC6)C[C@]5(C)[C@H]4CC[C@]3(C)[C@H]2OC(=O)CC)CCCCC1`, for which the Potency result in test [1], in test [2], in test [3], in test [4], in [5] and in [6] was “inactive” each time. The Potency result in test [8] and in [9] was “inactive” throughout.
`Nc1nc(CC(=O)O)cs1`: the Potency entry in test [1], in test [2], in test [3], in [4], in [5] and in test [6] was “inactive” throughout. The Potency result in test [8] and in [9] was “inactive” each time. The Potency in test [7] was 48.7 µM (active).
With `NC(N)=N/N=C/c1c(Cl)cccc1Cl`, the Potency result in test [1], in test [4], in [5], in test [6], in test [7] and in test [8] was “inactive” each time. In addition, the Potency result in test [10] was “inactive”. The Potency in [2] and in test [3] was 23.7 µM (active) throughout.
As for `Cl/C(=C\n1cncn1)c1ccc(Cl)cc1Cl`, the Potency result in test [1], in [2], in [3], in test [4], in test [5] and in test [6] was “inactive” each time. For the same compound, the Potency result in [7], in test [8], in test [9] and in [10] was “inactive” each time.
For the compound `CCOc1ccc(NC(=O)CC(C)=O)cc1`, the Potency result in test [1], in test [2], in test [3], in [4], in test [5] and in test [6] was “inactive” throughout. For the same compound, the Potency entry in test [7], in test [8] and in [10] was “inactive” in each case.
Turning to `CCCCCCCC/C=C\CCCCCCCC(N)=O`, the Potency entry in [1], in [2], in [3], in [4], in test [5] and in [6] was “inactive” each time. Besides, the Potency entry in [7], in [8] and in test [9] was “inactive” throughout.
Consider `C=CC(=O)OCCOC(=O)CCC(=O)O`, for which the Potency entry in test [1], in test [2], in test [3], in [4], in test [5] and in [6] was “inactive” each time. Moreover, the Potency entry in [7] and in test [9] was “inactive” each time.
Turning to `CCC(=O)OC(C)(C)C1CC=C(C)CC1` (stereo unspecified), the Potency result in test [1], in test [2], in [3], in [4], in test [5] and in test [6] was “inactive” in each case. The Potency result in test [7], in test [8], in test [9] and in test [10] was “inactive” in each case.
